Assay outcomes deposited in PubChem by National Center for Advancing Translational Sciences (NCATS).
A selection: hits, their analogues and other compounds. The true share with any hit is near 12%.
Sfp inh – Sfp phosphopantetheinyl transferase inhibition; AID 1490; Potency, µM, inactives show largest response in the series, negative = inhibition, actives largely listed as inhibitors; hit rate 3.5% among 310,000; Biochemical Sfp PPTase activity, qHTS;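 also: the enzyme is Sfp with the accession as filed and its product quenches rhodamine fluorescence; 0% = enzyme reaction without inhibitor and -100% = no enzyme wells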
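Sfp 15 nM + cpd, 15 min RT; start w/ rhodamine-CoA 5 uM, BHQ-2-YbbR 12.5 uM (final); 50 mM Hepes pH 7.6, 10 mM MgCl2, 0.01% NP-40, 0.01% BSA; read 525/598 nm at 0 and 30 min.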
G9a inh – inhibitors of human histone lysine methyltransferase G9a | G9a H3K9 monomethylation, AlphaScreen, 2 h | Potency, µM (doses to about 102 µM), without a hit: at the top dose activity, negative = inhibition, actives largely listed as inhibitors | AID 504332 | hit rate 8.8% among 350,000; also: % is scaled to controls: 0 for no effect and ±100 for the full control effect; nearly all actives have a fitted effect of over 75% in size
Target sequence (Q96KQ7 913-1193 limits assumed): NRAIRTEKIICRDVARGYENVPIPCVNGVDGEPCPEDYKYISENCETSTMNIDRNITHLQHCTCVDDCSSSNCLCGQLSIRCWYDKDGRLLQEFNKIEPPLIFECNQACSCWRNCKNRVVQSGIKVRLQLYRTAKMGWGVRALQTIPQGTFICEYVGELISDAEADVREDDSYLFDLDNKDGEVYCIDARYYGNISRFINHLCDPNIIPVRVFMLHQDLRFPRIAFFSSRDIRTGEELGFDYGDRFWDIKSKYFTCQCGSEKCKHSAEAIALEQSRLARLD
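Methyltransferase reactions run at room temperature for 2 h (20 nM enzyme, 500 nM biotin-H3K9 peptide, 20 uM SAM) after a 15 min compound preincubation; product detected by AlphaScreen beads and anti-H3K9me1 antibody.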
L3MBTL1 block – inhibitors of human L3MBTL1. Q9Y468. AlphaScreen L3MBTL1–H3K9me1 peptide binding. Potency, µM (top dose mostly 57.1 µM), without a hit: top-dose activity, negative = inhibition, most hits filed as inhibitors. hit rate 0.66% among 230,000; also: % is scaled to controls: 0 for no effect and ±100 for the full control effect; nearly all actives have a fitted effect of over 60% in size
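First, the protein-peptide complex forms for 30 min at room temperature (L3MBTL1 50 nM, biotinylated H3K9me1 peptide 75 nM). Next, compounds are pin-transferred and incubated 30 min. Finally, AlphaScreen beads are added and read after 30 min.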
HP1b chromo inh – blocks HP1-beta chromodomain binding to methylated histone tails. P83916. AlphaScreen HP1-beta / biotin-H3K9me3 peptide binding. Potency, µM (titrated, usually from 114 µM), without a hit: at the top dose activity change, negative = inhibition, hits mostly inhibitors. hit rate 0.56% among 390,000. AID 540317; also: nearly all actives have a fitted effect of over 70% in size
Target sequence (P83916 whole entry, looked up): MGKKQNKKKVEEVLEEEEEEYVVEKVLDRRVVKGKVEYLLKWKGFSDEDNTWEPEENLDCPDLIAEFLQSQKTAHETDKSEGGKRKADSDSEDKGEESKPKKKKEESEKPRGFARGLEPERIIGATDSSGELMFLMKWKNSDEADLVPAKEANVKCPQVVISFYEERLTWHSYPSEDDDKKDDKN
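AlphaScreen: HP1-beta (50 nM) preformed 30 min with biotin-H3(1-18)K9me3 peptide (50 nM) in PBS pH 7.4, 0.01% Tween-20. Compound added for 30 min at RT, then streptavidin donor/nickel chelate acceptor beads (10 ug/mL) for 30 min.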
JMJD2A Tudor – blocks the human JMJD2A Tudor domain; O75164; AlphaScreen JMJD2A-Tudor / H3K4me3 peptide binding; hit rate 4.4% among 390,000; Potency, µM (top dose mostly 114 µM), for the others: at the highest dose activity change, negative = inhibition, most hits filed as inhibitors; also: % is scaled to controls: 0 for no effect and ±100 for the full control effect; nearly all actives have a fitted effect of over 50% in size
BAZ2B inh – blocks human BAZ2B. AlphaScreen BAZ2B-H3K14Ac peptide displacement. Potency, µM (top dose mostly 114 µM), for inactives: at the top dose activity change, negative = inhibition, hits mostly inhibitors. hit rate 4.4% among 360,000; also: % is scaled to controls: 0 for no effect and ±100 for the full control effect; nearly all actives have a fitted effect of over 60% in size
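In this displacement format the biotinylated H3(5-23) peptide acetylated at Lys14 serves as ligand at 50 nM, with BAZ2B at 50 nM in PBS pH 7.4 containing 0.01% Tween-20. Donor and acceptor beads are 10 ug/mL final.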
An asterisk follows results filed as active; ? = inconclusive; . = not tested or not shown; [ ] = dose if it differs, or a comment. Calls follow the shape of the dose curve; as a rule, active = well fitted curve in the direction sought with a large enough effect; inconclusive = small, poorly fitted or top-dose-only effect, or another doubt; inactive = no such curve, though single readings can be large; an effect the other way counts as inactive or inconclusive. Potency is read from the fitted curve at half-maximal effect.

SMILES | Sfp inh | G9a inh | L3MBTL1 block | HP1b chromo inh | JMJD2A Tudor | BAZ2B inh
CCN1CCCC1CNC(=O)c1ccc(Sc2ccccc2Cl)c([N+](=O)[O-])c1 (stereo not drawn) | -2% | 9%[59 µM] | . | -21% | ? | 28µM*
C#CCOCCOCCOCCNc1nc(N2CCN(C(=O)CCCCCCCCCCNC(=O)[C@@H](CCC(=O)O)n3cc(CCCCCN)nn3)CC2)nc(N2CCN(C(=O)CCCCCCCCCCNC(=O)[C@H](CCCCN)n3cc(C[C@@H](C)CC)nn3)CC2)n1 | . | -16%[2.33 µM] | -6% | -3% | 56µM* | ?
CCOc1ccccc1NC(=O)C(=O)N/N=C/c1cc(Br)ccc1O | 8% | 14% | . | 23% | ? | 8.9µM*
CCc1ccccc1NC(=O)N1CCN(c2cc(-c3noc(C)n3)ccc2C)CC1 | . | -10%[59 µM] | . | 40%[57 µM] | -1% | 2%
CCCCc1nc2c(c3c1C[C@H](C)OC3)CN(C(=O)Cc1cccs1)CC2 | 5% | . | . | . | . | .
O=C(c1cccc(NS(=O)(=O)c2ccc(Br)cc2)c1)N1CCN(c2ccccc2O)CC1 | . | 50µM* | -11% | 6% | -33% | -28%
COc1ccc(/C=N/n2cnc3c([nH]c4ccccc43)c2=O)cc1COc1ccccn1 | ? | 32%[59 µM] | . | . | . | 56µM*
O=C(Cn1nnc(-c2ccc(F)cc2)n1)N1CCCCC1 | 17% | 22% | -3% | 30% | 7% | -16%
Cc1noc(C)c1-c1ccc2ncnc(Nc3ccc(F)cc3)c2c1 | 6% | 21%[0.501 µM] | . | . | . | .
COc1ccc(OC)c(CCNC(=O)CSc2ccsc2[N+](=O)[O-])c1 | 5% | 32µM* | -10% | -6% | 45µM* | ?
CN(C)c1ccc(C=NNc2ccccn2)c(Cl)c1 | . | . | . | 17% | -26% | .
Cc1cc(C)c(NC(=O)c2c[nH]c(=S)n2-c2ccc(F)cc2)c(C)c1 | -11% | 2.8µM* | -2% | 28% | ? | -21%
CCn1c2ccccc2c2cc(NC(=O)c3ccccc3[N+](=O)[O-])ccc21 | 14% | 7.9µM* | -7% | 3% | -35% | -38%
C=CCc1cc(Cl)ccc1OCCOCCN(C)C | -23% | 7.9µM* | -5% | ? | 3.5µM* | 50µM*
c1ccc(NNC2=NCCCCC2)cc1 | 13% | 2.5µM* | . | 36% | -6% | 0%
CCN(CC)c1ccc(C(=O)OCC(=O)NC2CCCCC2C)cc1 (stereo not drawn) | -14% | -11% | . | 1% | 50µM* | 7%
COc1ccccc1CCN1COc2c(cc3c(C)c(C)c(=O)oc3c2C)C1 | . | 29%[59 µM] | . | 78% | -17% | 9%
Cc1nc2c(c(C)nn2-c2ccccc2)c(C)c1CCC(=O)Nc1ccc(F)cc1 | . | 14%[59 µM] | . | 44% | 0% | -12%
Cc1ccc(CNC(=O)C2CCCN(S(=O)(=O)c3cccc4nsnc34)C2)cc1 (stereo not drawn) | . | 11%[59 µM] | . | 37% | -7% | .
Cc1cc(C)cc(C(=O)NC(=S)Nc2ccc(Cc3ccncc3)cc2)c1 | -9% | 22µM* | 2% | ? | ? | ?
CCn1cc(S(=O)(=O)c2cccc(Cl)c2)c(=O)c2cc(F)c(N3CCN(C)CC3)cc21 | . | -5%[59 µM] | . | 38% | -5% | 2%
Oc1ccc(/C=N/Nc2nccnc2Cl)cc1 | -30% | 5%[12.7 µM] | . | -10% | -6%[57.1 µM] | -2%
COc1ccccc1NS(=O)(=O)c1cc(N)ccc1N1CCCCC1 | 11µM* | 4µM* | -24% | -27% | 56µM* | ?
COc1c(Cl)cc(Cl)cc1/C=C(\C#N)c1nc2ccccc2[nH]1 | . | -4%[59 µM] | . | 1% | 0% | -1%
CC(=O)Nc1ccc(CN2CCCCCCC2)cc1 | 13% | -44%[59 µM] | -6% | ? | 3.2µM* | ?
SMILES | Sfp inh | G9a inh | L3MBTL1 block | HP1b chromo inh | JMJD2A Tudor | BAZ2B inh
COc1ccc(-c2cc(C(F)(F)F)nc(SCC(=O)NCc3ccc(Cl)cc3)n2)cc1 | . | 4%[59 µM] | . | 17% | -12% | 4%
COc1ccc(OC)c(S(=O)(=O)N2CCC(c3ccncc3)CC2)c1 | . | 10%[59 µM] | . | 24% | -19% | -6%
COc1cccc(/C=C2\SC(=S)N(CCCC(=O)N(CCO)c3ccccc3)C2=O)c1 | -6% | ? | . | -23% | 35µM* | ?
CC(C)C(C)(C#N)NC(=O)CSc1nc2scc(-c3ccco3)c2c(=O)n1-c1ccccc1 (stereo not drawn) | 7.9µM* | 45µM* | -1% | 50% | -3%[11.4 µM] | -11%
Cc1nnc(C)c2c(C)n(-c3ccccc3)c(C)c12 | -4% | -16% | . | -7% | ? | -10%
Cc1ccccc1C(=O)Nc1nnc(S(=O)(=O)N(C)Cc2ccco2)s1 | 45µM* | ? | . | 44% | -19% | -20%
O=C(O)c1cc(NS(=O)(=O)c2ccc(N3CCOCC3)c([N+](=O)[O-])c2)cc(C(=O)O)c1 | 20% | -9%[59 µM] | -13% | 38% | 6%[57.1 µM] | 2%
COc1ccc(OC)c(-c2nnc(SCC(=O)NC3CCCCC3)o2)c1 | 9% | 45µM* | 7% | 60% | -11% | 4%
CCc1cc2c(s1)c1cnn(Cc3ccccc3F)c(=O)c1n2C | . | . | . | . | 16% | .
COc1ccc(O)c(/C=c2/sc3nc4cc(C)c(C)cc4n3c2=O)c1 | 8.9µM* | 2.5µM* | -10% | ? | ? | -8%
COc1ccc(-c2cc(C3CCN(Cc4ccc([N+](=O)[O-])cc4)CC3)[nH]n2)cc1 | -10% | 45µM* | 3% | ? | 45µM* | ?
CCCN1CCN(CC(=O)Nc2nnc(C)s2)CC1 | -19% | . | . | 13% | -9% | -29%
Cc1nc(SCC(=O)Nc2cccnc2Cl)nc(C)c1C | -24% | 40µM* | -13% | 29% | -14% | -38%
NC(=O)C1CCN(c2nc(-c3cccc(N)c3)cs2)CC1 | . | ? | -6% | 19% | -18% | ?
C#CCOC(=O)CCCNc1ccc([N+](=O)[O-])cc1[N+](=O)[O-] | 7% | -23%[59 µM] | -12% | -22% | 56µM* | 50µM*
CC(=O)NCCNc1cc(-c2ccccc2C)ncn1 | 9% | 3%[0.501 µM] | . | . | . | .
COc1ccc2c(c1)c1nc3ccccc3nc1n2CCn1c(=O)oc2ccccc21 | 8% | -10%[59 µM] | 4% | 55% | -5% | -4%
CC(C)c1nnc(NC(=O)CC(C)c2ccccc2)s1 (stereo not drawn) | -2% | . | -1% | 39% | 1% | ?
